Hits are enriched below; roughly 14% of the tested compounds scored in any of these assays.
FBPA Giardia inh: qHTS Assay for Inhibitors of Fructose-1,6-bisphosphate Aldolase from Giardia Lamblia; Potency, µM (top dose mostly 59.6 µM), actives largely listed as inhibitors; 290,000 compounds, 0.71% hits; purified Giardia FBPA; AID 2451, 2010; A8B2U2; also: nearly all actives have a fitted effect of over 55% in size
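40 nM FBPA preincubated 10 min at RT with compound (up to 57.5 uM final), then substrate plus GAPDH/TPI/NAD/arsenate coupling and diaphorase/resazurin added. Fluorescence read after 20 min at RT, 525/598 nm.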
Shiga inhibitor: A qHTS for Small Molecule Inhibitors of Shiga Toxin. Vero cells, Shiga toxin protein synthesis inhibition reporter. inhibition, % at 38.7 µM. 290,000 compounds, 9.2% hits. AID 2315, 2010; in the data active = inhibition mostly above about 28%, no sharp cut-off; inactive = mostly below about 43%
CHX counter: Cycloheximide Counterscreen for Small Molecule Inhibitors of Shiga Toxin; cell reporter, cycloheximide protein synthesis inhibition counterscreen; max response, %; 300,000 compounds, 12% hits; AID 2314, 2010; in the data active = max response mostly above about 13%, no sharp cut-off; inactive = mostly below about 14%; also: read at 38.3 µM for the half of the compounds with a filed dose
NS1 function inh: qHTS Assay for Inhibitors of Influenza NS1 Protein Function | 270,000 compounds, 0.4% hits | AID 2326, 2010 | Potency, µM (titrated, usually from 46.1 µM); calls by dose curve; also: actives are rising curves; nearly all actives have a fitted effect of over 50% in size
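In this qHTS, NS1 from influenza A is expressed in budding yeast, where it slows growth. Cells are switched from glucose to 2% galactose medium (pH 6.0, -URA), treated with compound, and growth recovery is read at OD600.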
LmPK inhibitor: qHTS Assay for Inhibitors of Leishmania Mexicana Pyruvate Kinase (LmPK). purified LmPK, Kinase-Glo ATP luminescence, 1 h. Q27686. 290,000 compounds, 0.37% hits. Potency, µM (titrated, usually from 57.5 µM), usual class: inhibitors
Target sequence (Q27686 whole entry, looked up): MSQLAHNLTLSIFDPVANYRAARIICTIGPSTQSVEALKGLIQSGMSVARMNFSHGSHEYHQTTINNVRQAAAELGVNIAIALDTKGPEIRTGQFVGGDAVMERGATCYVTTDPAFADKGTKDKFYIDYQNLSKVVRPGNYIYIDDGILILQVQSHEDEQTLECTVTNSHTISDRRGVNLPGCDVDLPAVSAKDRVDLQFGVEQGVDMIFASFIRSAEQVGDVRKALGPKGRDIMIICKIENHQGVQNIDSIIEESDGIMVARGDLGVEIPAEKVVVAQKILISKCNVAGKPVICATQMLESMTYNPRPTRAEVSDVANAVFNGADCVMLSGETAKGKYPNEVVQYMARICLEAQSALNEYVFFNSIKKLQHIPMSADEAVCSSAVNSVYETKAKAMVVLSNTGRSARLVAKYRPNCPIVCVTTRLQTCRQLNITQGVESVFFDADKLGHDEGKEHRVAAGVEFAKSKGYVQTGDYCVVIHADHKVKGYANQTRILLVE
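Purified LmPK (0.1 nM) with 0.5 mM PEP and 0.1 mM ADP in imidazole buffer pH 7.2 with MgCl2/KCl, 1 h at room temperature. ATP formed was read by luciferase luminescence and normalized to no-enzyme and uninhibited controls.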
Each line names hits and unclear results; the compound was inactive in the other large screens. Unless noted, calls follow the shape of the dose curve; as a rule, active = well fitted curve in the direction sought with a large enough effect; inconclusive = small, poorly fitted or top-dose-only effect, or another doubt; inactive = no such curve, though single readings can be large; an effect the other way counts as inactive or inconclusive.

CC(=O)N1CCCN(Cc2cn(-c3cccc(C)c3)nc2-c2cccc(F)c2)CC1	none
Cc1ccc(CC(=O)Nc2ncc([N+](=O)[O-])s2)cc1	CHX counter 30.4
CC(C)(CS)C(=O)N1CCC[C@H]1C(=O)O	none (no result: Shiga inhibitor, CHX counter, NS1 function inh, LmPK inhibitor)
COc1ccc2c(c1)OC/C(=C/c1cccs1)C2=O	Shiga inhibitor 73.4, CHX counter 44.5, LmPK inhibitor inconclusive
CC1Sc2ccc(S(=O)(=O)CCC(=O)N3CCN(c4ccccc4F)CC3)cc2NC1=O (stereo not given)	none
COc1ccc(CCNC(=O)c2nnn(-c3cccc(C)c3)c2N)cc1OC	none
Cc1cccn2cc(-c3cccc(NC(=O)c4cccs4)c3)nc12	Shiga inhibitor 70.9, CHX counter 32.3
CCN1CCN(C(=S)c2ccc(Br)cc2)CC1	none (no result: FBPA Giardia inh)
CC(C)Oc1ccc(C2CC(=O)N(C)C2=O)cc1 (stereo not given)	none
O=C(COc1ccc(Cl)cc1Cl)NNC(=S)NCc1ccco1	CHX counter 17
Cc1ccc(S(=O)(=O)N(C)C)cc1NC(=O)c1ccc2ccccc2n1	CHX counter 37
Cc1nc(N2CCOCC2)c2nc(-c3ccccc3)n(CCN3CCCC3)c2n1	none (no result: Shiga inhibitor, CHX counter, NS1 function inh, LmPK inhibitor)
Cc1ccnc(NC(=O)CSc2ccccn2)c1	CHX counter 29
COCc1ccc(CN2CCc3c([nH]c4ccccc34)C2C(C)(C)C)o1 (stereo not given)	CHX counter 21
Nc1nnc(SCc2ccccc2F)s1	none
CC(=O)Nc1cccc(NC(=O)CSc2ncc(-c3ccc(Cl)cc3)n2Cc2ccco2)c1	none
O=C1Oc2ccccc2C(=O)/C1=C\N1CCN(c2ccccc2)CC1	CHX counter 26 (no result: NS1 function inh)
O=C(c1cccnc1)N1CCCc2ccccc21	none
Cc1nnc(SCc2ccccc2CSc2nnc(C)s2)s1	CHX counter 49 (no result: NS1 function inh)
CCCn1c(/C=C/c2ccco2)nc2ccccc21	none
Cc1cc(CNC(=O)c2ccc3oc(C(C)C)nc3c2)nn1C	none
CCCCOC(=O)CSc1nc2ccccc2o1	none
COc1cccc(-c2cc(C(=O)Nc3cnn(Cc4ccc(F)cc4)c3)no2)c1	none
Cc1cc(Oc2nnnn2-c2ccccc2)ccc1Cl	CHX counter 30
CC(CNC(=O)CCn1ccc2cc(S(=O)(=O)N3CCCC3)ccc21)c1ccccc1 (stereo not given)	none
CCOc1cc(C(=S)N2CCOCC2)ccc1OS(=O)(=O)c1ccccc1	none
c1ccc(-c2nnc(NC3=NCCC3)o2)cc1	LmPK inhibitor 20µM
Fc1ccc(NC(=S)Nc2cccc3ccccc23)cc1F	FBPA Giardia inh inconclusive, Shiga inhibitor 45.1, CHX counter 45.6
CC/C(=N\NC(=O)c1cc(C)nc2ccccc12)c1ccc(C)s1	none
CCCCCC(=O)O[C@H](CC(=O)O)C[N+](C)(C)C	none (no result: Shiga inhibitor, CHX counter, NS1 function inh, LmPK inhibitor)
COc1ccc(OCc2nc(N)nc(Nc3ccccc3)n2)cc1	CHX counter 21.3
O=C(NC(=S)Nc1cccnc1)c1cccs1	FBPA Giardia inh inconclusive, Shiga inhibitor 42.2, CHX counter 19.8
COc1ccccc1OCCNC(=O)c1ccco1	none (no result: FBPA Giardia inh)
O=C(O)C[C@H]1OCC=C2C[N@@+]3([O-])CC[C@]45c6ccccc6N[C@@H]4[C@@H]1[C@H]2C[C@H]53	none (no result: FBPA Giardia inh, Shiga inhibitor, CHX counter, LmPK inhibitor)
O=C(CN(C(=O)CNS(=O)(=O)c1ccccc1)c1ccc2c(c1)OCCO2)NC1CCCCC1	CHX counter 24
O=C1N/C(=C/c2ccc(N3CCOCC3)o2)C(=O)N1c1cccc(Cl)c1	CHX counter 22
O=C(NCCc1ccccc1)c1oc2ccccc2c1COc1ccccc1	Shiga inhibitor 39, CHX counter 26
Cc1cc(C)c(S(=O)(=O)/N=C2\C=C(Nc3ccc(C(=O)O)cc3)C(=O)c3ccccc32)c(C)c1	FBPA Giardia inh inconclusive
COc1cc(/C=C2\SC(=Nc3ccc(O)cc3)NC2=O)cc(OC)c1O	none
O=C(NCc1ccco1)c1ccc(Cl)c(S(=O)(=O)N2CCc3ccccc32)c1	CHX counter 17
O=C(CCCSc1nc2ccccc2s1)NC1=NCCS1	CHX counter 18
O=C(Cc1ccccc1)NC(=S)Nc1ccc(OC(F)F)cc1	Shiga inhibitor 39, CHX counter 18
N#CCc1ccc(C(=O)c2ccccc2F)s1	CHX counter 17
Cc1cnc(C(=O)N2CCc3c([nH]c4ccccc34)C2c2ccc(F)cc2)cn1 (stereo not given)	none
O=c1oc2c(-c3ccc([N+](=O)[O-])cc3)cc(O)cc2s1	CHX counter 15
O=C(NCc1ccc(F)cc1)c1cnc2sccn2c1=O	none
O=C(Nc1nnc(-c2ccccc2Cl)o1)c1cccnc1	Shiga inhibitor 58, CHX counter 19
Cc1ccc(S(=O)(=O)N(C)C)cc1NC(=O)c1ccncc1	none (no result: NS1 function inh)
COc1ccc(C(=O)OCn2nnc3ccccc3c2=O)cc1OC	none
COCCCN1C(=O)c2ccc(C(=O)Nc3ccc(OC)cc3)cc2C1=O	CHX counter 15
COc1ccccc1CNC(=O)c1cc(S(=O)(=O)N2CCOCC2)cn1C	none
O=C(O)c1csc(-c2ccccc2)n1	none
O=C(NCCCl)c1ccc(OCc2ccccc2)cc1Cl	Shiga inhibitor 66, CHX counter 34 (no result: NS1 function inh)
O=C1CCC(/C=C/c2ccccc2)=NN1Cc1ccccc1	none (no result: NS1 function inh)
Cn1c(C(=O)Nc2ccc3c(c2)OCO3)cc2sccc21	FBPA Giardia inh inconclusive, Shiga inhibitor 92.1
O=C1C(=O)N(C2CCS(=O)(=O)C2)C(c2cccc(O)c2)/C1=C(/O)c1ccc(Cl)cc1 (stereo not given)	none
CC(=O)Nc1cccc(NC(=O)C2CC(=O)N(C3CCCCC3)C2)c1 (stereo not given)	none (no result: FBPA Giardia inh)
O=C1CNC(=S)N1c1nc(-c2ccccc2)cs1	Shiga inhibitor 39, CHX counter 23
CCc1cccc(NC(=O)c2ccc3c(=O)n4c(nc3c2)CCCCC4)c1	Shiga inhibitor 76, CHX counter 38
CCn1c(SCC(=O)Nc2ccc(-c3nc4ccc(C)cc4s3)cc2)nnc1-c1ccccc1	Shiga inhibitor 58.9, CHX counter 33.9
CCOC(=O)c1sc(NC(=O)c2cc3c(s2)CCC(C)C3)nc1C (stereo not given)	none
COc1ccc2c(C)c(Cc3ccccc3)c(=O)oc2c1OC	none
O=C(/C=C/c1c(F)cccc1Cl)Nc1cccnc1	CHX counter 39 (no result: Shiga inhibitor)
CN(C)c1oc(-c2ccccc2)nc1C#N	none
